Reference: PubChem BioAssay (NCATS)
Results filed as inconclusive are left out. The source made the active and inactive calls. Calls follow the shape of the dose curve; as a rule, active = well fitted curve in the direction sought with a large enough effect; inconclusive = small, poorly fitted or top-dose-only effect, or another doubt; inactive = no such curve, though single readings can be large; an effect the other way counts as inactive or inconclusive.

Legend:
[1] = qHTS of pediatric cancer cell lines to identify multiple opportunities for drug repurposing: Primary screen for NB-EBc1 cells (AID 1347095)
How it was run: (§1)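 Cells seeded at 500-1,000 cells/well in growth media, rested 5 hours at 37 degrees C, 5% CO2, then dosed; MIPE compounds at 11-point (from 0.78 nM) and NPC at 8-point (from 0.59 nM) final concentrations. Viability by CellTiter-Glo luminescence after 48 hours.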

[2] = qHTS of pediatric cancer cell lines to identify multiple opportunities for drug repurposing: Primary screen for U-2 OS cells (AID 1347096); also: nearly all actives have a fitted effect of over 50% in size
How it was run: (§2)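 Cells (500-1,000/well) in growth media were settled 5 h at 37 degrees C, then given compounds for 48 h. Viability was read as CellTiter-Glo luminescence. Primary runs used MIPE at 11 points (0.78 nM-46 µM) and NPC at 8 points (0.59 nM-46 µM); follow-ups used 11 points.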

[3] = qHTS of pediatric cancer cell lines to identify multiple opportunities for drug repurposing: Primary screen for Saos-2 cells (AID 1347097); also: nearly all actives have a fitted effect of over 40% in size
How it was run: as §1

[4] = qHTS of pediatric cancer cell lines to identify multiple opportunities for drug repurposing: Primary screen for SK-N-SH cells (AID 1347098);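 also: DMSO served as neutral control and bortezomib at 2.3 µM as positive control; nearly all actives have a fitted effect of over 65% in size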
How it was run: (§3)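 Cells (500-1,000/well) rested 5 h, then received compounds for 48 h; metabolically active cells were measured by CellTiter-Glo luminescence. Final concentrations spanned up to 46 µM (MIPE, 11-point) or 0.59 nM-46 µM (NPC, 8-point) in primary screens, 11-point in follow-ups.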

[5] = qHTS of pediatric cancer cell lines to identify multiple opportunities for drug repurposing: Primary screen for NB1643 cells (AID 1347099); also: nearly all actives have a fitted effect of over 50% in size
How it was run: as §1

[6] = qHTS of pediatric cancer cell lines to identify multiple opportunities for drug repurposing: Primary screen for LAN-5 cells (AID 1347100)
How it was run: as §2

[7] = qHTS of pediatric cancer cell lines to identify multiple opportunities for drug repurposing: Primary screen for BT-12 cells (AID 1347101); also: nearly all actives have a fitted effect of over 25% in size
How it was run: as §3

[8] = qHTS of pediatric cancer cell lines to identify multiple opportunities for drug repurposing: Primary screen for Rh18 cells (AID 1347102); also: nearly all actives have a fitted effect of over 65% in size
How it was run: as §2

[9] = qHTS of pediatric cancer cell lines to identify multiple opportunities for drug repurposing: Primary screen for OHS-50 cells (AID 1347103); also: nearly all actives have a fitted effect of over 40% in size
How it was run: as §3

[10] = qHTS of pediatric cancer cell lines to identify multiple opportunities for drug repurposing: Primary screen for RD cells (AID 1347104); also: nearly all actives have a fitted effect of over 55% in size
How it was run: as §1

[11] = qHTS of pediatric cancer cell lines to identify multiple opportunities for drug repurposing: Primary screen for MG 63 (6-TG R) cells (AID 1347105); also: nearly all actives have a fitted effect of over 50% in size
How it was run: as §1

[12] = qHTS of pediatric cancer cell lines to identify multiple opportunities for drug repurposing: Primary screen for control Hh wild type fibroblast cells (AID 1347106);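 also: series mostly up to about 46 µM; a drop in luminescence marks cytotoxicity and a rise apparent proliferation; nearly all actives have a fitted effect of over 55% in size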
How it was run: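 Viability after 48 h compound treatment at 37C, 500-1,000 cells/well, read as ATP luminescence with CellTiter-Glo. Primary screens used 11-point (MIPE, 0.78 nM-46 µM) or 8-point (NPC, 0.59 nM-46 µM) final concentrations; follow-up screens used 11-point dilutions.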

[13] = qHTS of pediatric cancer cell lines to identify multiple opportunities for drug repurposing: Primary screen for Rh30 cells (AID 1347107); also: series mostly up to about 46 µM; nearly all actives have a fitted effect of over 75% in size
How it was run: as §2

[14] = qHTS of pediatric cancer cell lines to identify multiple opportunities for drug repurposing: Primary screen for Rh41 cells (AID 1347108);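 also: series mostly up to about 46 µM; luminescence drop marks cytotoxic hits; nearly all actives have a fitted effect of over 70% in size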
How it was run: as §1

Measured: Potency

CCS(=O)(=O)c1ccc(OC)c(C(=O)OC)c1
inactive: [1] | [2] | [3] | [4] | [5] | [6] | [7] | [8] | [9] | [10] | [11] | [12] | [13]

CCOC(=O)Oc1ccc(CCNC(=O)[C@H](CCSC)NC(C)=O)cc1OC(=O)OCC
inactive: [1] | [2] | [3] | [4] | [5] | [6] | [7] | [8] | [9] | [10] | [11] | [12] | [13] | [14]

O=P(O)(O)OCC(O)CO (stereo not drawn)
inactive: [1] | [2] | [3] | [4] | [5] | [6] | [7] | [8] | [9] | [10] | [11] | [12] | [13] | [14]

CCOC(=O)C(=O)CCCCCCl
inactive: [1] | [2] | [3] | [4] | [5] | [6] | [7] | [8] | [9] | [10] | [11] | [12] | [13] | [14]

O=C(CCCCCCCCC#CI)Oc1ccccc1
inactive: [1] | [2] | [3] | [4] | [5] | [6] | [7] | [8] | [9] | [10] | [11] | [12] | [13] | [14]

O=C(C1CCCCC1)N1CC(=O)N2CCCc3ccccc3C2C1 (stereo not drawn)
inactive: [1] | [2] | [3] | [4] | [5] | [6] | [7] | [8] | [9] | [10] | [11] | [12] | [13] | [14]

Nc1c(I)cc(I)c(C(=O)N(CCC(=O)O)c2ccccc2)c1I
inactive: [1] | [2] | [3] | [4] | [5] | [6] | [7] | [8] | [9] | [10] | [11] | [12] | [13]

CC(C)NCCCC1(C(N)=O)c2ccccc2-c2ccccc21
inactive: [1] | [2] | [3] | [4] | [5] | [6] | [7] | [8] | [9] | [10] | [11] | [12] | [13] | [14]

COC(=O)c1cc(Cl)c(NC(C)=O)cc1OC
inactive: [1] | [2] | [3] | [4] | [5] | [6] | [7] | [8] | [9] | [10] | [11] | [12] | [13] | [14]

Cc1onc(-c2c(Cl)cccc2Cl)c1C(=O)Cl
inactive: [1] | [2] | [3] | [4] | [5] | [6] | [7] | [8] | [9] | [10] | [11] | [12] | [13] | [14]

Cc1cc(=O)oc2cc(O[C@@H]3SC[C@@H](O)[C@H](O)[C@H]3O)ccc12
inactive: [1] | [2] | [3] | [4] | [5] | [6] | [7] | [8] | [9] | [10] | [11] | [12] | [13]

Oc1ccccc1
inactive: [1] | [2] | [3] | [4] | [5] | [6] | [7] | [8] | [9] | [10] | [11] | [12] | [13] | [14]

COc1cc(OC)nc(O[C@H](C(=O)O)C(OC)(c2ccccc2)c2ccccc2)n1
inactive: [1] | [2] | [3] | [4] | [5] | [6] | [7] | [8] | [9] | [10] | [11] | [12] | [13] | [14]

CCOc1ccc(NS(=O)(=O)c2ccc(N)cc2)nn1
inactive: [1] | [2] | [3] | [4] | [5] | [6] | [7] | [8] | [9] | [10] | [11] | [12] | [13] | [14]

CCN1CCN(C(=O)N[C@@H](C(=O)N[C@@H]2C(=O)N3[C@@H]2SC(C)(C)[C@H]3C(=O)O)c2ccccc2)C(=O)C1=O
inactive: [1] | [2] | [3] | [4] | [5] | [6] | [7] | [8] | [9] | [10] | [11] | [12] | [13] | [14]

O=C(O)c1cn(C2CC2)c2cc(Cl)c(F)cc2c1=O
inactive: [1] | [2] | [3] | [4] | [5] | [6] | [7] | [8] | [9] | [10] | [11] | [12] | [13] | [14]

CC(C)OP(=O)(CP(=O)(OC(C)C)OC(C)C)OC(C)C
inactive: [1] | [2] | [3] | [4] | [5] | [6] | [7] | [8] | [9] | [10] | [11] | [12] | [13] | [14]

CCCCOC(=O)CCCCCCCCC(=O)OCCCC
inactive: [1] | [2] | [3] | [4] | [5] | [6] | [7] | [8] | [9] | [10] | [11] | [12] | [13] | [14]

CC1CC(=O)NN=C1c1ccc(NCC(C)(C)NCC(O)COc2cc(Cl)ccc2C#N)cc1 (stereo not drawn)
inactive: [1] | [2] | [3] | [4] | [5] | [6] | [7] | [8] | [9] | [10] | [11] | [12] | [13] | [14]
